In the supplement of paper PMC3724861:
This excerpt belongs to a sample that is enriched for hits. The true hit rate is not given. Values without a mark were called inactive.

Each sequence was assayed on T1, Caupolican (Caup) homeodomain DNA-binding domain (assay: PBM E-score (8-mer, recovered from the published 9-mer minima) (E-score (dimensionless, -0.5 to 0.5)); Drosophila protein; higher = stronger relative binding preference, active = 0.31 or more).
T1 sequence: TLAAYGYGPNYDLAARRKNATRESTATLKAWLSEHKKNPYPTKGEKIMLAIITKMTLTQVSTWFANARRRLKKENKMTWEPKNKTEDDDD
Procedure, shortened: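 Caup's homeodomain DNA-binding domain (residues 214-303) was produced by in vitro transcription and translation and applied at 100 nM to custom-designed protein binding microarrays. Each value is an enrichment score giving relative binding preference for a short DNA word; higher means stronger. Published 9-mer scores were the minimum of their two constituent 8-mer scores, and the 8-mer values were recovered from those minima. A cutoff of 0.31 marks candidate binding sequences.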

Sequence	PBM E-score
CATGAAGG	0.0126
ACTGCCGG	-0.163
ATGTTATC	0.351 (active)
ATGTATCG	0.337 (active)
GGACATCA	0.234
TACATATA	0.379 (active)
ACCACATG	0.212
CACATGAG	0.0472
GATTTACA	0.246
GCTTACAC	0.169
CGATGTAG	0.179
GATGTCGA	0.217
TAACATCA	0.305
AAACATGT	0.443 (active)
CGCATGCA	0.025
AACAACTC	0.167
GCACAAGA	0.0557
AGAGGTGG	-0.107
AACTCGGG	-0.0964
GCCTGTAC	0.164
TCCATACA	0.139
AGTGCTTG	0.116
CATGGGGG	-0.157
GTGTCAAC	0.272

Sequence	PBM E-score
CTTGTTCA	0.33 (active)
ACAATGTC	0.316 (active)
ACTCGGGA	-0.117
GCTCCAGC	-0.186
ATGTAACG	0.347 (active)
ATGTCAAG	0.309
CCTGGTGA	-0.102
AATGTCTC	0.112
CAGTTAAC	-0.00501
CTGTTATC	0.103
CACTAATA	0.118
CCCCTGAG	-0.149
ACTTTCCT	-0.143
TAACACGA	0.323 (active)
AATATGTC	0.297
CGTCTGCC	-0.188
AGCGCGGC	-0.184
CATGTTGC	0.279
ACGATTTG	0.11
ATTAGTAG	0.212
AAAACAGT	0.11
AGTGAAAC	0.108
GATTTGCA	0.0416
CTGGTAAG	-0.00689

Sequence	PBM E-score
AGATGCAC	-0.00186
CCAGCCGG	-0.247
CCCGCTAA	-0.182
GTTAACAA	0.296
CCCATCCG	-0.202
ACAAGTAC	0.35 (active)
ACAAGATA	0.342 (active)
CTCGCACA	-0.0236
ATGTCATA	0.4 (active)
CGTCGGCC	-0.224
GCATGCAA	0.0861
AGATGACA	0.227
CCGTGTCC	0.218
TGTGAACA	0.31 (active)
ACGTAATG	0.16
AGCGAGCG	-0.0955
AGCCGAAT	-0.0412
CGTATCAA	0.0341
AGATGTAG	0.244
ATACACGC	0.275
GTACACCA	0.238
GTGTCAGA	0.245
AGCGTCTA	-0.0661
CGGTTCAA	-0.15

Sequence	PBM E-score
GTGTTCGA	0.236
CCAACACA	0.17
CAAGTTAA	0.137
CGTACAGA	0.142
CAATGTTA	0.269
ACAAGCAG	0.229
TACAAAAA	0.255
AAGCATGC	0.122
GATATGAC	0.0792
CGACCTCC	-0.138
CACACGTG	0.148
CATCCTGA	0.007
AATCGTAA	0.173
GTGTCGTA	0.252
ATGATGTG	0.0894
AGCCATTC	-0.0817
ATGTCGCA	0.331 (active)
ACTAGCTC	0.0549
AGACGCGC	-0.0474
AATGTAGA	0.139
AAACAACT	0.246
ATGTAGTA	0.372 (active)
CATACAAC	0.27
ATCTTCTG	-0.0212

Sequence	PBM E-score
ACCGCGGA	-0.137
TAGGTACA	0.271
AACACGAG	0.266
AGTAGTAA	0.168
GGAATGAA	0.00414
ATGTAAAT	0.352 (active)
GCCATGAC	-0.0484
GACAGCAC	0.0877
CATTGACA	0.217
CCTGGCAA	-0.121
AACATATT	≥ 0.347 (active)
GCATGTAA	0.409 (active)
CGTGTATA	0.321 (active)
ATAGTACA	0.343 (active)
ACTAGCGC	-0.134
TTACACAA	0.311 (active)
GCGCCACA	-0.129
CATGTTAG	0.408 (active)
GAGCTCTA	-0.0532
GAATGTCC	0.145
AACAAAGA	0.0783
ACATATCG	0.238
AAATGTCA	0.266
AAATGTCC	0.126

Sequence	PBM E-score
GTTACGGA	0.0254
ATGTTGCC	0.121
TAAACATA	≥ 0.367 (active)
ATGTCAAT	0.359 (active)
TGTATCAA	0.315 (active)
ACCTCCGA	-0.0504
GCTGCCGA	-0.282
AAACTACA	0.331 (active)
AGTTGTTA	0.266
TATACAGA	0.217
CCAAAAAG	-0.00726
ATACACAT	0.311 (active)
GGCTTGCA	-0.0355
CGTAGTTA	0.157
TATCGCAA	0.0789
CACTAAAG	-0.125
CCATGTCC	0.292
CGTAAACG	-0.0383
CCAATCAA	0.0187
AGTTGTCA	0.315 (active)
ACTTGTCC	0.237
GAAGCGAA	-0.0567
CTCATGTA	0.377 (active)
CGAACGAC	0.0606

Sequence	PBM E-score
ATAGCCTC	-0.0831
GGTTGTGA	0.0824
CACTTGTA	0.318 (active)
AAATACTT	0.1
CATAGCCG	-0.0066
TAAGTAGA	0.11
AGGTCATG	0.0878
CCCTCTAG	-0.126
CCTACACG	0.18
GACATGGA	0.345 (active)
ATGTTATA	0.381 (active)
AAGCCGGG	-0.179
GCACACAA	0.0665
CTGGGTTC	-0.0931
GGTATACA	0.183
ATGACATG	0.422 (active)
CATCCCTC	-0.0768
CAACAACA	0.408 (active)
GATGTGTA	0.252
GCGTGTAA	0.327 (active)
CTGTTATA	0.187
CCTCTGTC	-0.0145
CCGGAAAG	-0.15
ACCGTGTG	0.115

Sequence	PBM E-score
ATACATAT	0.344 (active)
ATGTACAG	0.343 (active)
AGAGGTAC	0.0429
TAAACGCA	0.034
CCCTGTCG	-0.0227
CCACATGA	0.124
GATGCCCA	-0.0463
GACAAGTA	0.355 (active)
CGACTATC	-0.0393
CAATGTAG	0.182
GCTCCTCA	-0.234
AACCATGT	0.347 (active)
AGTTACAG	0.189
CATGACTA	0.198
AGATGCTG	-0.00229
ATAACAGA	0.171
AATGACAG	0.219
ACATATCA	≥ 0.321 (active)
GAAGACTC	-0.0665
ACAAACCT	0.0926
AAACATGA	0.409 (active)
ACATCAAT	0.316 (active)
GTGTACTA	0.34 (active)
ATGTTTAA	0.367 (active)

Sequence	PBM E-score
ACACATGA	0.265
ATGAGCGA	-0.0133
AGTGTCAC	0.13
AGCGACAG	0.105
GGTGTAAA	0.24
ACATCGCT	0.178
ACCTGCAA	-0.023
AATTCGTC	0.0479
ATATGGTC	0.105
CCGATGTA	0.159
CGTGCTGA	0.0459
AAGTACAA	0.327 (active)
CTAACACA	0.276
CACGCAAA	0.0933
AGTTGGGC	-0.15
CGACAACC	0.186
ATAGTCCG	0.00249
AACAGGGG	0.0757
ACCATGTA	≥ 0.422 (active)
ATAACACG	≥ 0.334 (active)
GAAAAAGA	-0.0311
AAACAACC	0.202
ATATCTAC	0.166
CGCGCTAG	-0.142

Sequence	PBM E-score
ACGTTCCG	-0.0768
CTGCCGTC	-0.128
CTTTCCTA	-0.094
CCGGGTGC	-0.287
AATGTTCC	0.2
CCGTTTTC	-0.0987
CGCAGCCG	-0.267
ACCATGAT	0.158
GTTTGTTA	0.225
AATCATGT	0.42 (active)
ATTGTCTA	0.194
TACATCGA	0.314 (active)
ATGTTACG	0.326 (active)
CACACGAA	0.0926
AACAACTG	0.208
